# Only some compounds are listed: those with a hit (about 2.2% of all), similar ones and a draw of the others.
# Pin1 inhibitor = inhibitors of human Pin1. Pin1 FP peptide displacement, HiFluor488, 10 min. Potency, µM (series often up to 115 µM), for inactives: at the highest dose activity, negative = inhibition, hits mostly inhibitors. actives 0.009% (n = 390,000). AID 504891; active = well fitted inhibition curve with a large enough effect in the polarisation, with a control signal flat, not every such curve was filed as active; inconclusive = small, poorly fitted or top-dose-only effect, or effect the other way, or a change in a side signal; inactive = no such curve, though single readings can be large or run the other way; the % refers to the polarisation; also: % is scaled to controls: 0 for no effect and ±100 for the full control effect
# Target sequence (Q13526 whole entry, looked up): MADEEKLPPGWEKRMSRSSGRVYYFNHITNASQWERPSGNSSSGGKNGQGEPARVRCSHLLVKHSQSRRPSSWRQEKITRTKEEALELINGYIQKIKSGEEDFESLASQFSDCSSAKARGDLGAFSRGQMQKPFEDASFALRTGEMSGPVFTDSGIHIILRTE
# Nrf2 activator = Nrf2 pathway activation; AREc32 ARE-luciferase reporter (MCF7-derived line), luminescence, 24 h; Potency, µM (titrated, usually from 46.1 µM), for the others: at the top dose activation, most hits filed as activators; actives 0.31% (n = 410,000); also: % of control where 0% means no effect; nearly all actives have a fitted effect of over 65% in size
#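 Luciferase luminescence (Steady-Glo, 30 min at room temperature) served as the read-out of ARE activation in AREc32 cells treated with compounds for 24 hr at 37 deg C.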
# Nrf2 block = Nrf2 pathway inhibition; A549 ARE-Fluc reporter, luciferase luminescence, 18-24 h; AID 504444; actives 2.1% (n = 360,000); Potency, µM (titrated, usually from 46 µM), for the others: at the top dose activity change, negative = inhibition, hits mostly inhibitors; also: % is scaled to controls: 0 for no effect and ±100 for the full control effect; nearly all actives have a fitted effect of over 60% in size
#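 Nrf2 function is reported as luminescence of an ARE-controlled luciferase in A549 cells. Compounds were tested at several concentrations, and a CellTiter-Fluor read on the same wells flagged cytotoxicity.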
# A549 tox = A549 cytotoxicity, counter-screen for Nrf2 inhibitors | A549 ARE-Fluc cells, CellTiter-Fluor viability, 18-24 h | Potency, µM (series often up to 46 µM), for the others: top-dose activity change, negative = cytotoxicity, hits mostly inhibitors | actives 0.16% (n = 390,000); also: % is scaled to controls: 0 for no effect and ±100 for the full control effect
#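 A549 ARE_Fluc cells in 5% FBS OPTI-MEM were exposed to compounds in concentration-response for 18-24 h at 37 deg C. Viability was read by CellTiter-Fluor fluorescence (Ex 405/Em 525) after 30 min, before the luciferase read.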
# * hit, by the source's call; ? = inconclusive; . = no result shown; [ ] = remark or other dose. Unless noted, calls follow the shape of the dose curve; as a rule, active = well fitted curve in the direction sought with a large enough effect; inconclusive = small, poorly fitted or top-dose-only effect, or another doubt; inactive = no such curve, though single readings can be large; an effect the other way counts as inactive or inconclusive. Potency is read from the fitted curve at half-maximal effect.
SMILES,Pin1 inhibitor,Nrf2 activator,Nrf2 block,A549 tox
CC(=O)N1c2ccc(S(=O)(=O)NCCC(=O)NCCc3cccc(C)c3)cc2CC1C (stereo not drawn),-7%,-1%,?,-5%
CCOc1ccc(-c2noc(CSc3nnc(Cc4ccccc4)n3-c3cccc(C)c3)n2)cc1,7%,0%,26µM*,?
COc1cccc(S(=O)(=O)Nc2ccc(C(=O)Nc3ccncc3)cc2)c1,4%,2%,?,-3%
COc1ccc(Cn2c(CCC(=O)NCc3ccc(Cl)cc3)nc3cccnc32)cc1,3%,3%,6%,13%
COc1ccc2c(c1)-c1c(sn(-c3ccccc3)c1=S)C(C)(C)N2,-1%,5%,-6%,-5%
Cc1sc(N)nc1-c1cccc([N+](=O)[O-])c1,3%,.,-23%,0%
O=C(COC(=O)c1cnc(Cl)c(Cl)c1)Nc1cccc(S(=O)(=O)N2CCOCC2)c1,-5%,3%,3%,-4%
Cc1oc(-c2ccccc2F)nc1CS(=O)(=O)CC(=O)N1CCN(c2ccc(Cl)cc2)CC1,9%,0%,5.8µM*,?
O=C(Nc1ccc(F)cc1)[C@H](CSCc1ccccc1)N1Cc2ccccc2C1=O,5%,0%,-3%,-2%
CCCCc1ccc(S(=O)(=O)NC2CCS(=O)(=O)C2)cc1 (stereo not drawn),6%,2%,18µM*,-2%
O=C(Cn1cc(CNC(=O)c2ccccc2)nn1)Nc1cc(C(F)(F)F)ccc1Cl,-2%,.,8%,0%
O=C(CN1CCN(c2ccccn2)CC1)Nc1cccc(S(=O)(=O)N2CCCC2)c1,11%,-1%,12µM*,-4%
Cc1cc(C(F)F)n2ncc(C(=O)N3CCc4ccccc4C3)c2n1,1%,-1%,.,-5%
Cc1ccc(C)c(CN2C(=O)c3ccccc3S(=O)c3ccc(C(=O)NCCc4ccc(Cl)cc4)cc32)c1 (stereo not drawn),12%,0%,1%,7%
CCc1ccc(NC(=O)Cn2cnc3sc(C)c(S(=O)(=O)N4CCN(c5ccccc5OC)CC4)c3c2=O)cc1,18%,0%,9%[9.27 µM],5%
CCCCNC(=O)c1nn(C)c2c1CSc1ccccc1-2,3%,15%,21µM*,-15%
COC(=O)c1sccc1S(=O)(=O)N(CC(=O)Nc1cccc(C)c1C)c1ccc(C)c(C)c1,14%,0%,?,-5%
COc1ccc(C2C3=C(CC(C)(C)CC3=O)Oc3ncn(CC(C)C)c(=N)c32)cc1 (stereo not drawn),-16%,2%,7%,-7%
CC(/C=N/n1c(-c2cc(C)[nH]n2)n[nH]c1=S)=C\c1ccco1,?,5%,-9%,-12%
Cc1cccc(NC(=O)CSc2nc3sc(C)cc3c(=O)n2C)c1,-1%,6%,23µM*,-9%
COc1ccccc1-c1c(C(F)(F)F)oc2cc(OS(C)(=O)=O)ccc2c1=O,4%,2%,8.2µM*,-11%
N#Cc1c(NC(=O)c2ccccc2Cl)n(Cc2ccccc2)c2nc3ccccc3nc12,-20%,5%,16µM*,?
CCc1ccc(-n2nc(CO)c(C(=O)NCCCc3ccccc3)n2)cc1,-1%,2%,22%,4%
Cc1cc(C)c(Cn2c(C(O)c3ccccc3)nc3ccccc32)c(C)c1 (stereo not drawn),9%,4%,30%,-17%
C=CCC[C@@H](Cc1ccc(F)cc1)C(=O)OC[C@@H](NC(=O)[C@@H](CC=C)CC(=O)N(CCO)Cc1ccccc1)c1ccccc1,8%,-4%,23µM*,?
SMILES,Pin1 inhibitor,Nrf2 activator,Nrf2 block,A549 tox
CCn1c(C(=O)NCc2ccccc2Br)cc2oc3ccccc3c21,10%,0%,?,8%
CCN(CCCNC(=O)c1cc2cc3cc(OC)ccc3nc2s1)c1cccc(C)c1,38%,1%,26µM*,-13%
COc1ccc(/C=C/C(=O)Nc2c(C)nn(C)c2C)cc1COc1ccc(Cl)cc1Br,11%,-1%,?,-20%
COc1ccc(-c2cc(C(=O)OCC(=O)NC3CC3)c3ccccc3n2)cc1,15%,3%,-11%,5%
CC1CCN(S(=O)(=O)c2ccc3nc(NCc4ccccc4)ccc3c2)CC1,3%,0%,16µM*,-15%
CCOc1ccc(NC(=NCc2ccc3c(c2)OCO3)SC2CC(=O)N(c3ccc(OCC)cc3)C2=O)cc1 (stereo not drawn),?,0%,15µM*,-27%
COc1ccc(C)cc1NC(=O)COc1cc(=O)n(C)c2ccccc12,-8%,0%,?,3%
Cn1c(=O)c2cn(Cc3ccc(Cl)cc3)cc2n(C)c1=O,2%,0%,12µM*,16%
Cc1ccc(-c2noc(CSc3nnc(C)n3-c3ccc(C)c(C)c3)n2)cc1,1%,5%,16µM*,-12%
Cc1cc(C)c(S(=O)(=O)c2ccccc2)c(OC(=O)c2c(F)cccc2F)n1,-1%,0%,?,-3%
CCc1ccc(OCCCCn2c(CCNC(=O)C3CCCCC3)nc3ccccc32)cc1,3%,.,3%,-3%
Cc1ccsc1-c1ccnc(-n2cccc2)n1,6%,5µM*,?,9%
Cc1cccc(NC(=O)C2CCN(S(=O)(=O)c3ccc4ccccc4c3)CC2)n1,6%,3%,16µM*,-14%
O=C(Cn1cnc2c(oc3ccccc32)c1=O)Nc1ccccc1C(F)(F)F,18%,0%,12%,-4%
CC(=O)c1c(C)[nH]c(C(=O)OCC(=O)Nc2ccc(C)cc2[N+](=O)[O-])c1C,?,8%,5.8µM*,-17%
CCN(CC)C(=O)COc1ccc(-c2nnc(N3CCCCC3)c3ccccc23)cc1,-4%,2%,-11%,-11%
COc1ccc(NS(=O)(=O)c2ccc3c(c2)Cc2ccccc2-3)cn1,-19%,0%,16µM*,-20%
CCN(CC)c1ccc(NC(=O)CCS(=O)(=O)c2cc3c(cc2Cl)NC(=O)CO3)c(C)c1,26%,-2%,16µM*,?
c1ccc(OCCn2cnc3ccccc32)cc1,-4%,0%,4%,2%
Cc1ccnc(NC(=O)C2CCN(S(=O)(=O)c3ccc4c(c3)CC(C)N4C(=O)C3CCC3)CC2)c1 (stereo not drawn),-2%,1%,?,-11%
O=C(NC(=S)N(CCCCO)C1CCCCC1)c1sc2ccccc2c1Cl,-11%,19%,12µM*,?
Cc1ccc(NC(=O)c2ccc(S(=O)(=O)N3CCCCCC3)cc2)nc1,4%,6%,?,2%
CC(=O)Nc1sc2c(c1-c1ccco1)CCNC2,-20%,.,.,.
O=C(Cn1cc2c(n1)CCCC2)Nc1cc(C(F)(F)F)ccc1Cl,-3%,3%,6%,17%
COc1cc(C=c2c3ccccc3n3c2cc(-c2ccccc2)[n+]3C)cc(OC)c1OC,-10%,15%,16µM*,?
SMILES,Pin1 inhibitor,Nrf2 activator,Nrf2 block,A549 tox
O=C(/C=C/Nc1ccc(S(=O)(=O)Nc2ncccn2)cc1)c1cccs1,?,2%,7%,-8%
CN(C)c1ccc(C=c2c3ccccc3n3c2c2c([n+]3C)CCCC2)cc1,?,-3%,6.5µM*,21µM*
COc1ccc2nc(-c3ccc(N(C)C)cc3)sc2c1,13%,.,0.33µM*,?
S=C(NCCCc1cnc[nH]1)NCCCN(Cc1ccc(Cl)cc1)c1ccc(-c2ccccc2)cn1,-1%,.,0%,-20%
O=C(NCCc1nc2ccccc2n1CCOc1ccccc1)C1CCCCC1,5%,.,26µM*,?
COc1ccccc1OCC(=O)Nc1nnc(-c2ccco2)s1,26%,11µM*,7%,11%
O=C(CSC1=NCCS1)c1ccc(Cl)cc1,4%,2%,13µM*,-19%
COc1ccccc1N1CCN(C(=O)C2CCN(S(=O)(=O)c3cccs3)CC2)CC1,0%,4%,10%,8%

# Screening data (PubChem BioAssay)
